From the supplement of paper PMC3334620
In all, about 33,000 sequences were measured (“E-score (-0.5 to 0.5)”: median about -0.0059, highest 2% from about 0.26 on). The sample holds the highest values, similar sequences and a random draw of the others, so the mix is not that of the screen.

These sequences were tested against T1, Cin5 (UniProt P40917) (assay: PBM E-score (8-mer binding enrichment) (E-score (-0.5 to 0.5)); higher = stronger / more preferred TF binding). Conditions: protein concentration: 100 nM; construct: GST-full length.
T1 sequence: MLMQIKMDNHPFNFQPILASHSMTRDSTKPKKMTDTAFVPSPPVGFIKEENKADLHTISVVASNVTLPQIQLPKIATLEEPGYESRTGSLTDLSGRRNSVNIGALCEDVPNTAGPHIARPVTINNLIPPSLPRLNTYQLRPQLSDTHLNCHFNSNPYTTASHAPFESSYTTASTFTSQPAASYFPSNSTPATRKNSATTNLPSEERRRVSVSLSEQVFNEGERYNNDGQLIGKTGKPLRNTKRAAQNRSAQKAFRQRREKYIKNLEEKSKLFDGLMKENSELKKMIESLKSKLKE
Procedure: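 Universal 'all 10-mer' protein binding microarrays (Agilent AMADID 015681) probed with GST-tagged S. cerevisiae TFs (full-length or DBD) made by in vitro transcription/translation (PURExpress), about 100-200 nM. Bound TF was detected with fluorescent anti-GST. Each ungapped 8-mer (which stands for itself and its reverse complement) is scored by the PBM enrichment score (E-score), a modified Wilcoxon-Mann-Whitney statistic from -0.5 to +0.5, computed with the Universal PBM Analysis Suite. Scale: above 0.35 generally sequence-specific binding.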

Going from CCACTAAC to ATTGGGGA, the “PBM E-score” value rises from 0.0063 to 0.00734.

First: AGGTCCTC
Second: GCCGCGAC
The “PBM E-score” value of the first is lower: -0.134 for the first, -0.086 for the second.

Compared with ACGAACGG, CACGATAG is higher in “PBM E-score” value: 0.0374 for the first, 0.139 for the second.

Compared with CTAGTCAG, AGGACCCG is lower in “PBM E-score” value: -0.0157 for the first, -0.169 for the second.

First: ACCATACC
Second: ATCAGTTG
The “PBM E-score” value of the first is lower: -0.0386 for the first, 0.209 for the second.

Going from CCAGCGCA to ATATTCCG, the “PBM E-score” value rises from -0.132 to 0.179.

First: GAATTCCA
Second: CAATTCCA
The “PBM E-score” value of the first is higher: 0.173 for the first, 0.0576 for the second.

Compared with ATATTCCA, AAATTCCA is higher in “PBM E-score” value: 0.274 for the first, 0.295 for the second.

Compared with CTATTCCA, AAAAGCTT is lower in “PBM E-score” value: 0.215 for the first, -0.127 for the second.

Going from CCTCAATA to CCGGGGCC, the “PBM E-score” value falls from -0.0429 to -0.242.

Going from CTCGAGAA to ACTTGTAC, the “PBM E-score” value rises from -0.0673 to 0.00779.

Compared with ATCTCTCA, ATATCTCA is higher in “PBM E-score” value: 0.216 for the first, 0.277 for the second.

Compared with CTATCTCA, CTGCTATA is higher in “PBM E-score” value: -0.00021 for the first, 0.117 for the second.

Going from GCAACTCA to CAAGCTTA, the “PBM E-score” value rises from 0.00079 to 0.184.

Going from TAAGCTTA to CAAGCTGA, the “PBM E-score” value falls from 0.372 to 0.233.

First: GAAGCTTA
Second: AAAGCTGA
The “PBM E-score” value of the first is higher: 0.171 for the first, -0.056 for the second.

First: TAAGCTGA
Second: GGCTGTCA
The “PBM E-score” value of the first is higher: 0.267 for the first, -0.21 for the second.

First: TATATCAA
Second: GCATCGGC
The “PBM E-score” value of the first is higher: 0.196 for the first, -0.125 for the second.

Going from ACTACCCG to AGCTTCCG, the “PBM E-score” value falls from -0.0362 to -0.0682.

Compared with GGTATTAA, AGTATTCC is higher in “PBM E-score” value: 0.064 for the first, 0.225 for the second.

Going from AGTATTAG to AGTATTAA, the “PBM E-score” value falls from 0.275 to 0.242.

Compared with AGTATTAT, CGTATTAC is higher in “PBM E-score” value: 0.0851 for the first, 0.214 for the second.

First: GGTATTAC
Second: AGTATTAC
The “PBM E-score” value of the first is higher: 0.271 for the first, 0.27 for the second.

Compared with CGTATTAG, GGTTGCTA is lower in “PBM E-score” value: 0.109 for the first, -0.0578 for the second.

First: GACCGCCA
Second: CACTGTAC
The “PBM E-score” value of the first is higher: -0.0859 for the first, -0.0867 for the second.

Compared with CTTGCACC, AAGCACAT is higher in “PBM E-score” value: 0.0355 for the first, 0.206 for the second.

Going from AGGAGAGC to AGCAGCAG, the “PBM E-score” value rises from -0.394 to -0.0447.

Going from CCTGGTAC to CTCTGATC, the “PBM E-score” value falls from -0.1 to -0.162.

First: ATATTATA
Second: ATATTGTA
The “PBM E-score” value of the first is higher: 0.265 for the first, 0.151 for the second.

Going from CTATTGTA to ATATTAGA, the “PBM E-score” value rises from 0.13 to 0.159.

Going from CTATTACA to GCATTACA, the “PBM E-score” value falls from 0.181 to 0.167.

Going from GTATTACA to GTATTATA, the “PBM E-score” value falls from 0.34 to 0.267.

First: GTATTAGA
Second: GTATTGTA
The “PBM E-score” value of the first is lower: 0.234 for the first, 0.274 for the second.

First: CTATTATA
Second: GCATTATA
The “PBM E-score” value of the first is lower: 0.142 for the first, 0.152 for the second.

Compared with AGCTAGGC, CGCCGCAA is higher in “PBM E-score” value: -0.14 for the first, 0.0347 for the second.

First: GACAGTCA
Second: CCGAATGA
The “PBM E-score” value of the first is lower: -0.165 for the first, -0.0132 for the second.

Compared with CCCAATAC, TTCCGGAA is higher in “PBM E-score” value: -0.00655 for the first, 0.248 for the second.

Compared with ATCCTCTG, AGGATCCA is lower in “PBM E-score” value: 0.0169 for the first, -0.0524 for the second.

First: GGAATCCA
Second: AGATTATG
The “PBM E-score” value of the first is lower: 0.0132 for the first, 0.248 for the second.

Going from ATATTATG to ATATTATC, the “PBM E-score” value falls from 0.379 to 0.233.

First: GGGGTGTA
Second: CCCGATAG
The “PBM E-score” value of the first is lower: -0.208 for the first, -0.0593 for the second.

First: AATAATGT
Second: CATAATAA
The “PBM E-score” value of the first is higher: 0.273 for the first, 0.0985 for the second.

First: AATAACCT
Second: AATAATAA
The “PBM E-score” value of the first is lower: 0.061 for the first, 0.305 for the second.

First: GATAATAA
Second: AATAATCT
The “PBM E-score” value of the first is lower: 0.199 for the first, 0.345 for the second.

Going from AATAATAG to AATAATGC, the “PBM E-score” value falls from 0.198 to 0.145.

Compared with AATAATAT, AATAATGG is lower in “PBM E-score” value: 0.356 for the first, 0.226 for the second.

First: AATAATAC
Second: AAAAATCT
The “PBM E-score” value of the first is higher: 0.181 for the first, 0.0604 for the second.

Compared with AAAAAACG, AATCATTG is higher in “PBM E-score” value: 0.125 for the first, 0.207 for the second.

Going from ACGCAGTA to CCACCGTA, the “PBM E-score” value rises from -0.15 to -0.049.

Going from GGTAGCAC to CATGGATC, the “PBM E-score” value rises from -0.152 to -0.00694.

First: ACTCGCGA
Second: TAGATCGA
The “PBM E-score” value of the first is higher: 0.214 for the first, 0.0888 for the second.

Going from ACTCTGGG to CGGAGACC, the “PBM E-score” value falls from -0.0166 to -0.167.

First: CCCTCGGC
Second: AGTCCCTA
The “PBM E-score” value of the first is lower: -0.217 for the first, -0.176 for the second.

First: AGCTGAAG
Second: ATCTGCGA
The “PBM E-score” value of the first is higher: 0.0392 for the first, 0.00217 for the second.

First: ATTACGTG
Second: GTTACGGA
The “PBM E-score” value of the first is higher: 0.423 for the first, -0.122 for the second.

First: ACTACGTG
Second: ACTACGTC
The “PBM E-score” value of the first is lower: -0.223 for the first, 0.00455 for the second.

First: AGTACGTG
Second: GTTACGTA
The “PBM E-score” value of the first is lower: -0.096 for the first, 0.305 for the second.

First: CTTACGTC
Second: ATTACGTC
The “PBM E-score” value of the first is lower: 0.196 for the first, 0.371 for the second.

First: GGTACGTA
Second: ACCCTGGA
The “PBM E-score” value of the first is higher: -0.032 for the first, -0.243 for the second.

Compared with AGCGCCCA, AGTCAACT is higher in “PBM E-score” value: -0.243 for the first, -0.157 for the second.

First: CGAGCTCG
Second: ATACCATA
The “PBM E-score” value of the first is lower: 0.0762 for the first, 0.259 for the second.

Going from ATACCATG to GTACCATA, the “PBM E-score” value falls from 0.0359 to -0.04.

First: CTGCCCAC
Second: GCCTTTAC
The “PBM E-score” value of the first is lower: -0.151 for the first, -0.0984 for the second.

First: GGTATGAA
Second: AGGTTCTC
The “PBM E-score” value of the first is higher: 0.126 for the first, -0.153 for the second.

Going from ATCAAGCA to ATCAAACA, the “PBM E-score” value rises from 0.114 to 0.274.

Going from CTCAAACA to TAAAAACA, the “PBM E-score” value rises from 0.0626 to 0.174.

Going from AAAAAACA to GAAAAACA, the “PBM E-score” value falls from 0.284 to -0.0228.

Compared with TAGATGCA, ACTTTGAG is lower in “PBM E-score” value: 0.0348 for the first, -0.126 for the second.

Going from AGGCCAGA to GATTCTTA, the “PBM E-score” value rises from -0.0898 to 0.213.

First: ATGTACAT
Second: CTATCGAA
The “PBM E-score” value of the first is higher: 0.205 for the first, 0.0827 for the second.

Compared with CAATCCCC, CAATCCCG is higher in “PBM E-score” value: 0.0168 for the first, 0.259 for the second.

First: CAATCCCA
Second: CCGGTTGC
The “PBM E-score” value of the first is lower: -0.0745 for the first, 0.00629 for the second.

Compared with GTTGTCTA, ATTGTCTC is lower in “PBM E-score” value: 0.114 for the first, -0.017 for the second.

First: ATTGTCTA
Second: AAGTAGAG
The “PBM E-score” value of the first is higher: 0.273 for the first, -0.126 for the second.

Compared with ACGCCTTG, GTAAAAGA is higher in “PBM E-score” value: -0.0542 for the first, 0.0603 for the second.

First: AATGATAG
Second: GATGATTA
The “PBM E-score” value of the first is higher: 0.272 for the first, 0.23 for the second.

First: CATGATAG
Second: AATGATTC
The “PBM E-score” value of the first is lower: 0.0148 for the first, 0.161 for the second.

First: CATGATTC
Second: CATGATTA
The “PBM E-score” value of the first is lower: -0.0303 for the first, 0.321 for the second.

Going from AATGATTA to AATGATAA, the “PBM E-score” value falls from 0.335 to 0.227.

First: CATGATGA
Second: CGCGTCGA
The “PBM E-score” value of the first is higher: 0.173 for the first, 0.0758 for the second.

First: TAACCGGA
Second: GCGCACGC
The “PBM E-score” value of the first is higher: 0.106 for the first, -0.12 for the second.

First: CCTGCAGG
Second: ACCGCGAC
The “PBM E-score” value of the first is lower: -0.134 for the first, -0.104 for the second.

First: CACGGGTA
Second: ACATGGTG
The “PBM E-score” value of the first is lower: -0.0916 for the first, 0.0908 for the second.

First: AGTCTGGA
Second: GCGAGACC
The “PBM E-score” value of the first is higher: 0.041 for the first, -0.127 for the second.

First: CGCGATTA
Second: AGCGATTA
The “PBM E-score” value of the first is higher: 0.263 for the first, 0.127 for the second.

Compared with CGCGATTC, CGGGATTC is lower in “PBM E-score” value: 0.124 for the first, 0.0661 for the second.
